# High-throughput results (PubChem BioAssay)
# Only some compounds are listed: those with a hit (about 15% of all), similar ones and a draw of the others.
# TDP1 cell noCPT: qHTS for Inhibitors of human tyrosyl-DNA phosphodiesterase 1 (TDP1): qHTS in cells in absence of CPT; DT40 Tdp1-/- hTDP1 cells, no CPT, ATP luminescence, 48 h; Potency, µM (titrated, usually from 46.2 µM), inactives show at the highest dose activity change, negative = growth inhibition, usual class: inhibitors; 420,000 tested, 15% active; AID 686978, 2013; also: nearly all actives have a fitted effect of over 55% in size
#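 Growth kinetics read by CellTiter-Glo luminescence after ≥48 hr at 37 °C. Cells: DT40 Tdp1-/- stably carrying human TDP1, 400 per well, compound exposure in the absence of CPT (DMSO vehicle).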
# ALOX12 inh: inhibitors of human 12S-lipoxygenase ALOX12; purified 12hLO, xylenol orange hydroperoxide absorbance; Potency, µM (top dose mostly 108 µM), without a hit: top-dose activity change, negative = inhibition, actives largely listed as inhibitors; 580,000 tested, 1.1% active; AID 1671190
# Target sequence (P18054 whole entry, looked up): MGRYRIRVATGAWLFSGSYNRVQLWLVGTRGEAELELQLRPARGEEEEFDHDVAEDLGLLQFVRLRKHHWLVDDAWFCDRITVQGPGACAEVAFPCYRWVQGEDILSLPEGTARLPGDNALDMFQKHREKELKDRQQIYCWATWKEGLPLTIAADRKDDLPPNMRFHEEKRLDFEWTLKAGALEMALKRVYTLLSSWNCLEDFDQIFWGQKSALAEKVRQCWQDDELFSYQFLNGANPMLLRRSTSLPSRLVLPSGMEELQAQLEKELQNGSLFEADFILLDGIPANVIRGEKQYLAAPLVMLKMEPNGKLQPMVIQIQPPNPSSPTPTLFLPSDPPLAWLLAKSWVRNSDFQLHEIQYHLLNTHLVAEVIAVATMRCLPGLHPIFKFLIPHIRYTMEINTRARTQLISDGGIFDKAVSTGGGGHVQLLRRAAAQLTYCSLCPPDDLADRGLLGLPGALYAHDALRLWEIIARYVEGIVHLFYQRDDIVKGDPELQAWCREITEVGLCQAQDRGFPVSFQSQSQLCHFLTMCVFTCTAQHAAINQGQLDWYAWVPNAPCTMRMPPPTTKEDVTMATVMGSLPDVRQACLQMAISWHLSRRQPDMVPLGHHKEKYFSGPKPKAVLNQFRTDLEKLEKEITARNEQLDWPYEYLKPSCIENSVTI
#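 Purified human 12hLO (150 nM final) in 25 mM Hepes, 0.01% Triton X-100, pH 7.0 was preincubated 15 min at room temperature with compound. Then 40 uM arachidonic acid was added, 30 min. Hydroperoxide was read by Fe-XO absorbance ratio 573/405 nm.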
# ELG1 DNA repair: ELG1-dependent DNA repair inhibition. HEK293T ELG1-luciferase reporter, luminescence, 16 h; DNA damage induced by 5-fluorouridine. Potency, µM (titrated, usually from 46.1 µM), for the others: at the top dose activity change, negative = inhibition, usual class: inhibitors. 330,000 tested, 2.3% active. AID 504467; also: nearly all actives have a fitted effect of over 55% in size
#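 Reporter activity after DNA damage by 5-fluorouridine is monitored. Compound-treated cells incubate 16 hr at 37 °C, then ONE-Glo is added for 30 min before luminescence reading.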
# RORgamma inh: ROR gamma (mouse) transcription inhibition; P51450; Drosophila S2 Gal4-RORgamma UAS-luciferase reporter, 20 h; Potency, µM (doses to about 53.6 µM), for the others: top-dose activity change, negative = inhibition, most hits filed as inhibitors; 310,000 tested, 5.4% active; also: nearly all actives have a fitted effect of over 60% in size
#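 Drosophila S2 cells stably expressing Gal4-DBD/mouse RORγ fusion under metallothionein promoter plus UAS-luciferase; compound 1 h, then 700 uM CuSO4 induction for 20 h at ambient temperature; inhibition read as reduced luminescence.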
# DT40 TDP1 CPT: growth inhibition of DT40 Tdp1-/-;hTDP1 cells with camptothecin (screen for TDP1 inhibitors) | chicken DT40 Tdp1-/-;hTDP1 cells + 20 nM CPT, ATP luminescence, 48 h | 420,000 tested, 12% active | Potency, µM (series often up to 46.2 µM), for the others: at the top dose activity change, negative = growth inhibition, usual class: inhibitors; also: nearly all actives have a fitted effect of over 55% in size
#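 Cell growth measured by CellTiter-Glo luminescence after a minimum 48 h, 37 C compound exposure with 20 nM CPT in Tdp1-knockout DT40 cells stably expressing hTDP1, seeded 400/well; qHTS titration format.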
# Gal4-VP16 FLuc: Gal4-VP16 reporter inhibition counter-screen | Drosophila S2 Gal4-VP16 UAS-luciferase, luminescence, 20 h | Potency, µM (series often up to 53.6 µM), inactives show at the top dose activity, negative = inhibition, hits mostly inhibitors | 310,000 tested, 3.5% active;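 also: Gal4-VP16 expression switched on by copper sulfate through the metallothionein promoter; nearly all actives have a fitted effect of over 50% in size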
# An asterisk follows results filed as active; ? = inconclusive; · = not tested or not shown; [ ] = another dose, or the depositor's remark. Calls follow the shape of the dose curve; as a rule, active = well fitted curve in the direction sought with a large enough effect; inconclusive = small, poorly fitted or top-dose-only effect, or another doubt; inactive = no such curve, though single readings can be large; an effect the other way counts as inactive or inconclusive. % is scaled to controls: 0 for no effect and ±100 for the full control effect; potency is read from the fitted curve at half-maximal effect.
SMILES,TDP1 cell noCPT,ALOX12 inh,ELG1 DNA repair,RORgamma inh,DT40 TDP1 CPT,Gal4-VP16 FLuc
CN1/C(=C\C(=S)NC(=O)c2cccc(Br)c2)C(C)(C)c2ccccc21,5.17µM*,?,?,?,9.2µM*,6.31µM*
Cc1ccc(NC(=S)NNC(=O)CSc2nc3ccccc3c(=O)n2-c2ccc(C)cc2)cc1,16.4µM*,?,-9.1%,?,-29.2%,?
COc1ccc(-c2ccc(-c3noc(-c4cccc(OC)c4)n3)c(OC)n2)cc1,-25.2%,15.8%,11.9%,0.355µM*,-22.9%,?
Cc1ccc2oc(=O)c(-c3nc(-c4ccccn4)no3)cc2c1,·,-6.0%,·,·,·,·
Cc1cccc(Cn2c(SCc3ccc(C(=O)NCc4cccs4)cc3)nc3ccncc32)c1,23.1µM*,-1.4%,·,·,?,·
COCCn1c(SCc2ccccc2F)nc2ccccc2c1=O,?,7.0%,-14.6%,40.5%,?,1.2%
CC(=O)Nc1ccc(S(=O)(=O)Nc2ccc3c(c2)OCCO3)cc1Cl,7.31µM*,59.0%,?,?,?,12.6µM*
COc1ccc(CCNS(=O)(=O)c2cccc([N+](=O)[O-])c2)cc1OC,1.0%,3.9%,0.4%,6.1%,-2.7%,-4.7%
Cc1cn2nc(C(=O)N3CCC(NC(=O)c4cccc(F)c4)CC3)cc2c(=O)[nH]1,·,20.3%,·,·,·,·
CCOc1ccc(OC(=O)c2ccc3c(c2)NC(=O)CS3)cc1,·,3.5%,·,·,·,·
CC(C(=O)OCC(=O)c1ccccc1)N1C(=O)C2C3CCC(C3)C2C1=O (centres undefined),-22.8%,-2.8%,2.9%,2.1%,-9.4%,0.7%[10 µM]
Cc1cnc(CC2CCCNC2)n1C(C)C (centres undefined),·,19.2%,·,·,·,·
CC1(C)CC2(C)OC(=N)C1(C#N)C2(C#N)C#N (centres undefined),14.6µM*,2.7%,0.0%,7.94µM*,?,?
Cc1ccc(NC(=O)COc2c(CO)cc(F)cc2CO)cc1,·,-26.4%,·,·,·,·
COc1cc(NC(=O)C2(C#N)CCCC2)c(OC)cc1NC(=O)c1ccccc1,·,76.6%,·,·,·,·
Cc1nn(Cc2ccccc2)c(C)c1NC(=O)c1cc(-c2ccco2)on1,?,-2.0%,?,25.8%,?,-6.6%
COc1ccc(S(=O)(=O)N2CCc3ccccc32)cc1C(=O)NCc1ccco1,?,-14.6%,-26.2%,·,2.6%,·
Cc1ccc(-c2ccc(C(=O)NCc3ccccc3)o2)c2ccccc12,?,-27.6%,0.4%,3.3%,23.1µM*,0.2%
Cc1nn2c(NCCc3ncc[nH]3)cc(-c3ccccc3)nc2c1C,·,130.4%,·,·,·,·
COc1ccc(NC(=O)O[C@@H]2CO[C@H]3[C@@H]2OC[C@@H]3NC(=S)NC2CCCCC2)cc1,·,0.4%,·,·,·,·
Cc1ccc(S(=O)(=O)Nc2ccc3c(c2)OCCO3)cc1C,18.4µM*,-6.8%,?,?,?,-16.7%
CC(C)(C)OC(=O)N1CCC(NC(=O)c2[nH]cnc2C(=O)Nc2ccc(Br)cc2F)CC1,18.4µM*,-0.9%,·,·,20.6µM*,·
CCC1CC=CC2C1C(=O)N(Cc1ccccc1)C2c1ccc(OC)c(Cl)c1 (centres undefined),·,·,·,24.7%,·,?
Cc1cc([N+](=O)[O-])nn1CC(=O)NNC(=S)Nc1ccc(F)cc1,-9.7%,14.4%,0.0%,14.1µM*,-6.9%,?
COc1ccc(S(=O)(=O)c2c(C)c(C)n(C3CCCC3)c2NC(C)=O)cc1,·,-6.4%,·,·,·,·
SMILES,TDP1 cell noCPT,ALOX12 inh,ELG1 DNA repair,RORgamma inh,DT40 TDP1 CPT,Gal4-VP16 FLuc
C#Cc1cccc(Nc2nc(NCc3ccccc3OC)nc3ccsc23)c1,9.2µM*,?,·,·,9.2µM*,·
CCc1nc2ccc(C(=O)NCCc3ccccn3)cn2c1N(C)Cc1nccs1,16.4µM*,6.1%,·,·,?,·
CCNC(=O)NC(=O)C(C)N(C)Cc1ccco1 (centres undefined),·,-8.2%,·,·,·,·
Cc1ccc2nc(SCC(=O)c3c[nH]c4ccccc34)[nH]c2c1,?,-21.7%,-10.6%,?,-1.6%,-26.6%
OC(CN1CCN(c2ccccn2)CC1)Cn1c2ccccc2c2ccccc21 (centres undefined),8.2µM*,?,?,22.8%,14.6µM*,-6.8%
COc1cc(OC)c2c(-c3ccccc3)cc(=O)oc2c1C(CCN1CCOCC1)c1ccc2c(c1)OCO2 (centres undefined),?,?,-3.1%,-44.4%[40.7 µM],14.6µM*,?
Cc1cc(C(=O)OC(C(=O)Nc2ccc(C)c(Cl)c2)c2ccccc2)c(C)o1 (centres undefined),29.1µM*,-21.0%,-24.9%,-3.1%,23.1µM*,-20.5%
CC(C)(C)OC(=O)N1CCC(NC(=O)c2[nH]cnc2C(=O)Nc2ccccc2)CC1,?,-0.1%,?,·,?,·
CCNC(=O)CSc1nc2ccccc2c(=O)n1-c1cccc(OC)c1,-7.7%,13.7%,27.3%,-0.8%,0.0%,4.8%
CSc1nc(Sc2ccc(Cl)cc2)c2ccccc2n1,?,428.8%,?,15.8µM*,?,-10.7%
NC(=O)CN1CCC(c2nc3ccccc3o2)CC1,·,7.7%,·,·,·,·
O=C(c1ccc(-n2cccn2)cc1)N1CCc2c([nH]c3ccccc23)C1c1ccccn1 (centres undefined),?,11.3%,?,16.0%,?,2.1%
Cc1cccn2c(=O)c3cc(C(=O)NCc4ccco4)c(=N)n(C4CCCC4)c3nc12,23.1µM*,-21.4%,9.2%,-33.3%,?,-8.7%
CC(C)Nc1nc(Oc2ccc(Cl)cc2Cl)cc(C(F)(F)F)n1,-1.0%,-20.6%,4.1%,25.1µM*,-21.6%,?
O=C(NCC1(O)CCCCC1)C1CCN(c2nc(-c3ccccc3)nc3c2CCC3)CC1,·,-4.0%,·,·,·,·
O=C(Nc1ccccc1)N1CCCN(c2ccc(C(F)(F)F)cc2[N+](=O)[O-])CC1,?,0.0%,?,?,?,?
CCCn1c(N)c(C(=O)CSc2nc(C)cs2)c(=O)[nH]c1=O,14.6µM*,0.8%,-22.9%,-2.0%,?,2.8%
